Molecules are shown by their SMILES.

This passage reports residual activity results from ChEMBL document CHEMBL2218924, “A broad activity screen in support of a chemogenomic map for kinase signalling research and drug discovery” (Biochem J, 2013).

The target in assay [1] is T1, Muscle, skeletal receptor tyrosine-protein kinase (Homo sapiens) (UniProt O15146).
T1 sequence (whole entry): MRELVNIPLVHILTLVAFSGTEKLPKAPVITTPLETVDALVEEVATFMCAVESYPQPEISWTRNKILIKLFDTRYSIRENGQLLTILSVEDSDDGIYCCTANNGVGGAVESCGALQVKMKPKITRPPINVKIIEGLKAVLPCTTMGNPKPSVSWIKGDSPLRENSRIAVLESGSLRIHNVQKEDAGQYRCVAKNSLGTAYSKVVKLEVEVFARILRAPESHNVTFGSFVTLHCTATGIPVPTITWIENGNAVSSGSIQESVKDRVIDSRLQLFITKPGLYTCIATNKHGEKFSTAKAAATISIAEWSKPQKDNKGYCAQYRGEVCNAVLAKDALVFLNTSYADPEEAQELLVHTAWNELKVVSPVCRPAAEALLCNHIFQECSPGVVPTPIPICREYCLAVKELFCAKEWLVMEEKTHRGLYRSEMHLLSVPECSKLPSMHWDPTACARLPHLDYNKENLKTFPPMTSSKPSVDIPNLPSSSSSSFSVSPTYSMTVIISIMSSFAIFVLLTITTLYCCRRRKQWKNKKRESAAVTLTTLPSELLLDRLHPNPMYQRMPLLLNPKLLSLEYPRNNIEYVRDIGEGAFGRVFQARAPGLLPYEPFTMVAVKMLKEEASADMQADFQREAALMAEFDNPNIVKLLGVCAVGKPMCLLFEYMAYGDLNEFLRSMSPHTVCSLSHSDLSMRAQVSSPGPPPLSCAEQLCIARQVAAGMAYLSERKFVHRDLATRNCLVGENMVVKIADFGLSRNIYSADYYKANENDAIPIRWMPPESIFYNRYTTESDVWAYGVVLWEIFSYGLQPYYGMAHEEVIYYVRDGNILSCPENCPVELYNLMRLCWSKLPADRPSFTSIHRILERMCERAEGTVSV
To be noted: at 10 µM.

In assay [2] the target is T2, Serine/threonine-protein kinase Nek11 (Homo sapiens) (UniProt Q8NG66).
T2 sequence (whole entry): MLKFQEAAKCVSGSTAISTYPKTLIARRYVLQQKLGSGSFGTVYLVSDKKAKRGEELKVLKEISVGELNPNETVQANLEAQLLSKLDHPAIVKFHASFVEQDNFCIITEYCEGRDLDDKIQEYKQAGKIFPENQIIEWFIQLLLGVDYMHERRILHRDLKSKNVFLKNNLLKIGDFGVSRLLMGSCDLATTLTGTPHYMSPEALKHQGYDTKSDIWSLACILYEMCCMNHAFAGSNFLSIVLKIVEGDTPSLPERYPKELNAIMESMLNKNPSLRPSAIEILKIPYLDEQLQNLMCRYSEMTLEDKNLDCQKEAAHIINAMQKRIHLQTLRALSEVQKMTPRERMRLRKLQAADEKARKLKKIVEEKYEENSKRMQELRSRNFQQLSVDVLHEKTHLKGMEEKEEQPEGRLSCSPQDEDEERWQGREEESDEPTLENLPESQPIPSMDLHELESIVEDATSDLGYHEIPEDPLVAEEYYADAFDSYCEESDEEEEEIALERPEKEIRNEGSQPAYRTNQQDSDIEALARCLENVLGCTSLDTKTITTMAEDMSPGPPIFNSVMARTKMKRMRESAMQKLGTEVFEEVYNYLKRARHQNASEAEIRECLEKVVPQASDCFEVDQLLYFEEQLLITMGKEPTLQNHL
To be noted: at 1 µM.

The target of assay [3] is T2, Serine/threonine-protein kinase Nek11 (Homo sapiens). To be noted: at 10 µM.
For assay [4], the target named is T3, Serine/threonine-protein kinase Nek2 (Homo sapiens) (UniProt P51955).
T3 sequence (whole entry): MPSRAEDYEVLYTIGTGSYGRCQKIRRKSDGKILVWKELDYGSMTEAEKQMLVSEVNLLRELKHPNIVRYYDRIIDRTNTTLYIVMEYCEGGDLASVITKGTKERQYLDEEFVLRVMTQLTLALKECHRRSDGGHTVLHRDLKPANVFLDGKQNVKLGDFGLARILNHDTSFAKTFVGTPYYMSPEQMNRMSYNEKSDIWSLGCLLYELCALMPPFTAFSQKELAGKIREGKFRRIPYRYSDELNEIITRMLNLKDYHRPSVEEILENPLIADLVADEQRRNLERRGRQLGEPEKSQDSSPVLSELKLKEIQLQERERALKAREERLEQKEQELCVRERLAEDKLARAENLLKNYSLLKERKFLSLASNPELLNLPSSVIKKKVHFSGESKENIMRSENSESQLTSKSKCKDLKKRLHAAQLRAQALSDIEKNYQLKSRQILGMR
To be noted: at 1 µM.

Assay [5] addresses T3, Serine/threonine-protein kinase Nek2 (Homo sapiens). To be noted: at 10 µM.
Assay [6] concerns the target Serine/threonine-protein kinase tousled-like 2 (Homo sapiens) (UniProt Q86UE8). To be noted: at 1 µM.
Assay [7] shares this target. To be noted: at 10 µM.
In assay [8] the target is T4, Testis-specific serine/threonine-protein kinase 1 (Homo sapiens) (UniProt Q9BXA7).
T4 sequence (whole entry): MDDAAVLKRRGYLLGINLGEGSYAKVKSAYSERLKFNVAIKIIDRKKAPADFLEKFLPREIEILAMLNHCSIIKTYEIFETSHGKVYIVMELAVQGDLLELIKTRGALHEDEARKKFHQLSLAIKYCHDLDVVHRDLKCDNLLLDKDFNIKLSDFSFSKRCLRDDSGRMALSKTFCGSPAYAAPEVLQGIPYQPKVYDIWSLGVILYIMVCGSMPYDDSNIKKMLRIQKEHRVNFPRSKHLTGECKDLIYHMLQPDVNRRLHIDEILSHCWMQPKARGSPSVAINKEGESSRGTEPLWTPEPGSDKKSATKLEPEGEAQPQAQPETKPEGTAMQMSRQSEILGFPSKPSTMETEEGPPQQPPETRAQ
To be noted: at 1 µM.

For assay [9], the target named is T4, Testis-specific serine/threonine-protein kinase 1 (Homo sapiens). To be noted: at 10 µM.
Assay [10] concerns the target T5, Testis-specific serine/threonine-protein kinase 2 (Homo sapiens) (UniProt Q96PF2).
T5 sequence (whole entry): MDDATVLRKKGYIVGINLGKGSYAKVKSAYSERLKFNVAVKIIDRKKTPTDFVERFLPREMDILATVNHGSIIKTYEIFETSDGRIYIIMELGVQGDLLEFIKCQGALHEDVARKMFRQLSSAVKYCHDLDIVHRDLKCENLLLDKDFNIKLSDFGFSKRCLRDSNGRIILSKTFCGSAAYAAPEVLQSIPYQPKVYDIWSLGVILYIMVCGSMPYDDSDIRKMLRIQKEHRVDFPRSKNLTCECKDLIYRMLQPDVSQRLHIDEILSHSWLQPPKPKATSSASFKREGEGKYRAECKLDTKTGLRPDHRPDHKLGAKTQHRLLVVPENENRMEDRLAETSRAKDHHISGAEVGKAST
To be noted: at 10 µM.

Assay [11] concerns the target T6, Tyrosine-protein kinase Tec (Homo sapiens) (UniProt P42680).
T6 sequence (whole entry): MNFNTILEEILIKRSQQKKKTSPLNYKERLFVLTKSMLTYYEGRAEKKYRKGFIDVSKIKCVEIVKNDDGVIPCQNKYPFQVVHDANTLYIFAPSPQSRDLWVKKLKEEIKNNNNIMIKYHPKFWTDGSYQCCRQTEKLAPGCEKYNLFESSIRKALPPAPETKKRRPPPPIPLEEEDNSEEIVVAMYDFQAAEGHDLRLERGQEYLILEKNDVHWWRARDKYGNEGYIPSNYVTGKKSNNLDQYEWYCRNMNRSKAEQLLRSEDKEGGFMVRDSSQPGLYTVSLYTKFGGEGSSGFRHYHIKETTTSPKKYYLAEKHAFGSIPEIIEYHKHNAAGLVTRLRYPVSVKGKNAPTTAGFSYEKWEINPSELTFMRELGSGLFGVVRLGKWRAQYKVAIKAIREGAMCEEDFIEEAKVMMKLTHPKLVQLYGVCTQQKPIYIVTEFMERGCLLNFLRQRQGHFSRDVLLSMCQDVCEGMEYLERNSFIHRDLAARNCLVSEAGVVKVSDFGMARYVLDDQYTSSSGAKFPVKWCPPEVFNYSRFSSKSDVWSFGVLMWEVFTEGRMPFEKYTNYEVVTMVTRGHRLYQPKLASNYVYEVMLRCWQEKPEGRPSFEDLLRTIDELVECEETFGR
To be noted: at 1 µM.

Assay [12] addresses T6, Tyrosine-protein kinase Tec (Homo sapiens). To be noted: at 10 µM.
The target in assay [13] is Angiopoietin-1 receptor (Homo sapiens) (UniProt Q02763). To be noted: at 10 µM.
Sequence of Angiopoietin-1 receptor (Homo sapiens) (Q02763 whole entry): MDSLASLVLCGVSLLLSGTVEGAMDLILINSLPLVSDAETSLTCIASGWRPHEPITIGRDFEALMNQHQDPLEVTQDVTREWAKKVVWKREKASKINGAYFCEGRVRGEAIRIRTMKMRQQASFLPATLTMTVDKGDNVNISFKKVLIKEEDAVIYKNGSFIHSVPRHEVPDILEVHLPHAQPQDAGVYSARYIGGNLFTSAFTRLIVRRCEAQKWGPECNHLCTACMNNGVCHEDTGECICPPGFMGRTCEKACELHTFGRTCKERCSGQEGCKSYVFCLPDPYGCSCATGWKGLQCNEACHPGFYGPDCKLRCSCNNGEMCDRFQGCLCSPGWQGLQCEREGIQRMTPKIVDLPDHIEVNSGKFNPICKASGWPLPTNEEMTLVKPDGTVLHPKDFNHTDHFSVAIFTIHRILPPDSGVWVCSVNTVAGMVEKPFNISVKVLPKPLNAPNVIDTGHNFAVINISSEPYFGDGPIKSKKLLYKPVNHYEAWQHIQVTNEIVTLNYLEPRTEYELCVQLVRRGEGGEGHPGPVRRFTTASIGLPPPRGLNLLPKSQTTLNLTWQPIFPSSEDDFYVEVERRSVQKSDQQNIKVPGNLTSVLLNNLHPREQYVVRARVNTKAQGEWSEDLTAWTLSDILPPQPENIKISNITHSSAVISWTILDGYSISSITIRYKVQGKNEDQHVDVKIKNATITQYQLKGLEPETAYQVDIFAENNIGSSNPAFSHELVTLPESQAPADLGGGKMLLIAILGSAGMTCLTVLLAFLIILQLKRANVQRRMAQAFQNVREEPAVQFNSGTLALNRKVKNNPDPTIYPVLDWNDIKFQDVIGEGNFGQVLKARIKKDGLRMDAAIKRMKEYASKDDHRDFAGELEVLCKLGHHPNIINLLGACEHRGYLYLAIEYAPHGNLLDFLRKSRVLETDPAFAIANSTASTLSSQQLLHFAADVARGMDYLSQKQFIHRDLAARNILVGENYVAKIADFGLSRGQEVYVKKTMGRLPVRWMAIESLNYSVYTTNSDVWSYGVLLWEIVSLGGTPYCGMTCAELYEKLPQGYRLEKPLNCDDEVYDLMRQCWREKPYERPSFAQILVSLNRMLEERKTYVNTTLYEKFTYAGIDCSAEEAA
Assay [14] addresses High affinity nerve growth factor receptor (Homo sapiens) (UniProt P04629). To be noted: at 1 µM.
For assay [15] the target is unchanged. To be noted: at 10 µM.
The target in assay [16] is BDNF/NT-3 growth factors receptor (Homo sapiens) (UniProt Q16620). To be noted: at 1 µM.
Sequence of BDNF/NT-3 growth factors receptor (Homo sapiens) (Q16620 32-822 limits assumed): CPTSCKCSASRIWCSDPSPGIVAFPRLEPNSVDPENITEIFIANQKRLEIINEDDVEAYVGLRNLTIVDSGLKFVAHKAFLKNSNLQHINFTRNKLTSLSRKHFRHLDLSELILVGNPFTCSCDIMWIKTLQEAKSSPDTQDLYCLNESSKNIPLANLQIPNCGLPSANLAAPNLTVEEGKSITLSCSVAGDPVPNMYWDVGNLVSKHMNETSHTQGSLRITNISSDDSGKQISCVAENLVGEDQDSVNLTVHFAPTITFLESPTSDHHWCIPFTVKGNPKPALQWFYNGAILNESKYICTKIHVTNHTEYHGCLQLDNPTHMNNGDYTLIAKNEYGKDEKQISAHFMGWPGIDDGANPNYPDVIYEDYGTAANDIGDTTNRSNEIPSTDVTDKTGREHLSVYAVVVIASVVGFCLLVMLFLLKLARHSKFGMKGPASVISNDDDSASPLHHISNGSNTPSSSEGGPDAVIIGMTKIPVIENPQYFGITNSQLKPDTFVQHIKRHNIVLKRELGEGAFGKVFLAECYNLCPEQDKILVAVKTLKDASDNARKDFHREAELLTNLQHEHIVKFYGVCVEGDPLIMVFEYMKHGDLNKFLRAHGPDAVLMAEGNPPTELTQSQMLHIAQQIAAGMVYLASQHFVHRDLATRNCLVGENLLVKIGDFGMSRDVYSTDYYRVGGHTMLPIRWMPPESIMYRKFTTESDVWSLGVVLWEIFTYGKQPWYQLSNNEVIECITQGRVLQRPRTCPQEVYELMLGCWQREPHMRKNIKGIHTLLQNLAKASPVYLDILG
In assay [17] the target is T1, Muscle, skeletal receptor tyrosine-protein kinase (Homo sapiens). To be noted: at 1 µM.
The target of assay [18] is T7, Serine/threonine-protein kinase Nek3 (Homo sapiens) (UniProt P51956).
T7 sequence (whole entry): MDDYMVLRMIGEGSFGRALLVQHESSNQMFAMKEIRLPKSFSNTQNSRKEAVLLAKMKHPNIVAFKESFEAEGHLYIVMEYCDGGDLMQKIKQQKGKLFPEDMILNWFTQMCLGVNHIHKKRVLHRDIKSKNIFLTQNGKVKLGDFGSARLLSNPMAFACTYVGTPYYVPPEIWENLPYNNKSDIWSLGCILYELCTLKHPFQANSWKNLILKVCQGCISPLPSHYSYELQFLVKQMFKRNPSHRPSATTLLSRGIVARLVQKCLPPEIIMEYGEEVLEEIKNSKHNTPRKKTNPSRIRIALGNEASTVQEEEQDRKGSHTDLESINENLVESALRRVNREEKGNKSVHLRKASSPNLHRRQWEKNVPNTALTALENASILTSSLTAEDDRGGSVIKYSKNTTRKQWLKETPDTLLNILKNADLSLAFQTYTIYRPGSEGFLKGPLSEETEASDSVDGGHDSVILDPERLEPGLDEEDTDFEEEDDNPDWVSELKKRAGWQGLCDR
To be noted: at 1 µM.

For assay [19], the target named is T7, Serine/threonine-protein kinase Nek3 (Homo sapiens). To be noted: at 10 µM.
For assay [20], the target named is Angiopoietin-1 receptor (Homo sapiens) (UniProt Q02763). To be noted: at 1 µM.

Sequence of High affinity nerve growth factor receptor (Homo sapiens) (P04629 33-796 limits assumed): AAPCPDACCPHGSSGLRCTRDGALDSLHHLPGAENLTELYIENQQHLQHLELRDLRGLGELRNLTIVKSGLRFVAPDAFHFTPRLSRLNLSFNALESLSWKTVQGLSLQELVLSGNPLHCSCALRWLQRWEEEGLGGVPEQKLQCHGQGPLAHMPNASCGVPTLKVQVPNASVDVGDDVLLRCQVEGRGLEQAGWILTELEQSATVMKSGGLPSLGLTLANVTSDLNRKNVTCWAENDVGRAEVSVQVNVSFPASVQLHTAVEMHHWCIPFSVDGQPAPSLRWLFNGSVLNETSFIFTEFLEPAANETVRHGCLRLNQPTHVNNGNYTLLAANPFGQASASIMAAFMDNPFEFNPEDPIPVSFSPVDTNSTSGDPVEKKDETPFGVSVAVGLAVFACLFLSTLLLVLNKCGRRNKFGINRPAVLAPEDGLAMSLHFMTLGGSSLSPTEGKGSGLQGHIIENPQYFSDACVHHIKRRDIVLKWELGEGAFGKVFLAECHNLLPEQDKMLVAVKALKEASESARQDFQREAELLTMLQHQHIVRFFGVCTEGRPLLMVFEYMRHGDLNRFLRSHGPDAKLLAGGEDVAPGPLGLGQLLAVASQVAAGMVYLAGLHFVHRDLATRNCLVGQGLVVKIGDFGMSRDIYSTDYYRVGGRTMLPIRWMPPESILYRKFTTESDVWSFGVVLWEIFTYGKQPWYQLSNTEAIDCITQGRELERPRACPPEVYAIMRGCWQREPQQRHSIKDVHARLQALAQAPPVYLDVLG
Sequence of Serine/threonine-protein kinase tousled-like 2 (Homo sapiens) (Q86UE8 whole entry, looked up): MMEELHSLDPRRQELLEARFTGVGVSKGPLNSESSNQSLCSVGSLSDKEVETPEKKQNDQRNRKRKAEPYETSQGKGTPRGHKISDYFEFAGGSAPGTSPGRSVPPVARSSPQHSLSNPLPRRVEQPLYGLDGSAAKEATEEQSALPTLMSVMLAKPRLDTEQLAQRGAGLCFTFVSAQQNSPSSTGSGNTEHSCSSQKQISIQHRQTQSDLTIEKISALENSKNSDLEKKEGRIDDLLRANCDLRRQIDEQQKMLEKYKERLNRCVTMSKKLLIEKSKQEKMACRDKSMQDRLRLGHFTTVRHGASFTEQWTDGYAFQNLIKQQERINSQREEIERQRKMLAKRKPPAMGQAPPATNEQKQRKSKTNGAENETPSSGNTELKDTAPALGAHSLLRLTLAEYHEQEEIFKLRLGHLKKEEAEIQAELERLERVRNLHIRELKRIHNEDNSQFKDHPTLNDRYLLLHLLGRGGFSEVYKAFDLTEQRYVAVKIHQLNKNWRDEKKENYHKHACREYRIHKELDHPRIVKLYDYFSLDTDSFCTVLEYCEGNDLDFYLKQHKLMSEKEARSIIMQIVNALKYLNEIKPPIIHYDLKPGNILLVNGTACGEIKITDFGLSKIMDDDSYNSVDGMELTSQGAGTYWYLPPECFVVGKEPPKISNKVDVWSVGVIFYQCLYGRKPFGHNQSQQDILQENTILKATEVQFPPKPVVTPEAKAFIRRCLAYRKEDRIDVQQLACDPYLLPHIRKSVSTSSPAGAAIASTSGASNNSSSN

As usually defined, the residual activity is the signal under treatment as a percentage of the control signal. For `COc1cc2ncnc(Nc3ccc(NC(=O)c4ccccc4)cc3)c2cc1OC`, the residual activity in [1] worked out at 98%; in assay [2], 96%; in assay [3], 103%; in assay [4], 105%; in assay [5] it was 95%; in [6], 109%. Further, the residual activity was determined as 86% in assay [7]; 109% in [8]; 92% in [9]; 96% in assay [10]; 97% in assay [11]; 82% in assay [12]. Further, the residual activity in assay [13] came out at 65%; in assay [14] it was 73%; in assay [15], 20%; in assay [16] it was 54%.

As to `CC(C)n1cnc2c(NCc3ccccc3)nc(NCCCO)nc21`, the residual activity came out at 82% in assay [17]; 86% in assay [1]; 57% in [2]; 72% in assay [3]; 96% in [4]; 82% in assay [5]. Moreover, the residual activity in [18] is 85%; in assay [19], 99%; in [6], 96%; in assay [7], 89%; in assay [8], 90%; in assay [9], 89%. The residual activity came to 81% in assay [10]; 90% in [11]; 89% in [12]; 104% in assay [20]; 87% in assay [13]; 93% in [14]. The figures for the residual activity in [15] and in [16] were 94% and 88%, respectively.

With `CN(C)c1ccc(/C=C2\C(=O)Nc3ccccc32)cc1`, the residual activity in [17] came out at 94%; in [1], 25%; in assay [2], 90%; in [3], 90%; in assay [4] it was 94%; in assay [5], 113%. In addition, the residual activity in assay [18] was 111%; in assay [19], 75%; in assay [6], 98%; in [7] it was 97%; in assay [8] it was 104%; in [9], 101%. For the same compound, the residual activity in [10] turned out to be 97%; in assay [11], 87%; in assay [12], 68%; in assay [20], 83%; in assay [13], 70%; in assay [14], 10%. In addition, the figures for the residual activity in assay [15] and in assay [16] were 3% and 46%, respectively.

For `N#CCCc1ccc2c(c1)-c1[nH]c3ccc([N+](=O)[O-])cc3c1CC(=O)N2`, the residual activity is 68% in assay [17]; 32% in assay [1]; 72% in [3]; 79% in assay [18]; 67% in assay [19]; 39% in [8]. The residual activity in [9] was 21%; in [12], 29%; in assay [14] it was 54%; in assay [15] it was 23%; in assay [16], 71%.
